# Experimental data reported in PubChem BioAssay (NCI).
# About 83,000 compounds went through this panel and 20% of them were active in at least one assay; those are over-represented in the sample as a whole.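 Assay: single dose, 48 h. Readout: percent growth (0 = no net growth; negative = cell death). Active: <10.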 Values without a mark were called inactive. The source made the active and inactive calls.
# Columns and labels:
# Assay in all cases: NCI-60 one-dose screen, 48 h (100 = growth as untreated, 0 = no growth, -100 = all killed)
# NCI-H23 lung = details: 10 µM unless noted
# NCI-H226 lung = details: 10 µM unless noted
# NCI-H322M lung = details: 10 µM unless noted
# HOP-62 NSCLC = details: 10 µM unless noted
# NCI-H460 lung = details: 10 µM unless noted
# HOP-92 NSCLC = details: 10 µM unless noted
# NCI-H522 lung = details: 10 µM unless noted
# A549/ATCC NSCLC = details: 10 µM unless noted
# 786-0 renal = details: 10 µM unless noted
# COLO 205 colon = details: 10 µM unless noted
# DU-145 prostate = details: 10 µM unless noted
# K-562 leukemia = details: 10 µM unless noted
# MALME-3M melanoma = details: 10 µM unless noted
# MDA-MB-231 breast = details: 10 µM unless noted
# SF-268 CNS = details: 10 µM unless noted
# SF-295 CNS = details: 10 µM unless noted
# SF-539 CNS = details: 10 µM unless noted
# UACC-257 melanoma = details: 10 µM
# M14 melanoma = details: 10 µM unless noted
# RXF 393 renal = details: 10 µM unless noted
Compound,growth (NCI-H23 lung) [%],growth (NCI-H226 lung) [%],growth (NCI-H322M lung) [%],growth (HOP-62 NSCLC),growth (NCI-H460 lung),growth (HOP-92 NSCLC) [%],growth (NCI-H522 lung),growth (A549/ATCC NSCLC),growth (786-0 renal) [%],growth (COLO 205 colon),growth (DU-145 prostate),growth (K-562 leukemia),growth (MALME-3M melanoma),growth (MDA-MB-231 breast) [%],growth (SF-268 CNS) [%],growth (SF-295 CNS),growth (SF-539 CNS),growth (UACC-257 melanoma) [%],growth (M14 melanoma),growth (RXF 393 renal) [%]
COc1cc(-c2n[nH]nc2-c2ccc3c(c2)OCCO3)cc(OC)c1OC,22.8,75.7,51.4,8.87% (active),2.69% (active),24.3,-44.5% (active),16.5%,20.9,-85.7% (active),10%,8.96% (active),69.7%,33.3,15.9,2.6% (active),-35.9% (active),61.7,16.5%,
CC(C)CCC[C@@H](C)[C@H]1CC[C@H]2[C@@H]3CC[C@H]4C/C(=N/O)CC[C@]4(C)[C@H]3CC[C@]12C,107,92.1,103,92.8%,106%,101,104%,73.1%,102,108%,116%,91.2%,104%,98.8,110,101%,109%,,104%,102
Cc1cc(Nc2nc(-c3ccncc3)nc3ccccc23)n[nH]1,80.2,79.1,75.7,95.1%,66.1%,54.9,58.7%,41.9%,48.2,31.7%,79.7%,38.1%,88.8%,84.1,70.1,69.9%,59.5%,90,65.7%,
Nc1c(C(=O)Nc2cccc(Cl)c2Cl)sc2nc3c(cc12)C(=O)CCC3,76.1,87,76.7,95.3%,20%,91.5,12.5%,37.5%,92.4,25.8%,96.2%,42.1%,68.6%,71.8,103,35.8%,105%,76.9,80.8%,
CCN1C(=S)N(CC)C2Nn3c(s/c(=C4\C(=O)N(C)c5ccccc54)c3=O)=NC21 (stereo unspecified),44.9,88.6,73.1,52.3%,29%,76.1,32.3%,50.3%,56.2,30.8%,34.6%,12.8%,51%,42.1,53.5,47.4%,6.07% (active),,70.2%,
COc1cc(CCn2nnc3c(Nc4ccc(N5CCOCC5)cc4)ncnc32)cc(OC)c1,95.1,90.7,111,104%,98.4%,47.3,88.5%,98.1%,107,94.9%,99.3%,44.4%,100%,91.9,99.7,100%,87.5%,102,85.5%,
O=c1[nH]c(-c2cn(-c3ccc(Cl)cc3)nn2)nc2ccccc12,77.6,65.5,52.4,52.5%,74.7%,62.9,67.8%,61.2%,31.9,99.2%,94.6%,96.6%,59%,74.9,77.9,83.6%,48.2%,77.9,91.4%,
Cc1cc(Cl)ccc1OC(C)C(=O)Nc1nnc(C2CC2)s1 (stereo unspecified),76.7,98.5,124,94.7%,114%,81.3,94.6%,86.3%,92.7,105%,102%,120%,119%,95.1,111,89%,101%,,113%,
CC(=O)Nc1nc(C(=O)N2N=C(C)/C(=C/c3cccs3)C2=O)cs1,107,101,95.4,99.1%,107%,99.1,86.6%,101%,102,104%,99.4%,102%,86%,111,107,106%,103%,91.7,101%,
CC1=CNNc2c3ncnc-3ncn21,98,99.7,107,95.4%,108%,94.7,96.6%,100%,102,106%,104%,101%,102%,103,103,103%,101%,109,108%,
Cc1oc2nc[nH]c(=O)c2c1C(=O)/C=C/c1ccc(Cl)cc1Cl,90,107,92.4,92.6%,93.4%,95.5,39.1%,78.7%,83.8,107%,78.2%,17.8%,99.9%,89,94.6,104%,93.3%,,93.9%,
O=c1oc2cc(OS(=O)(=O)c3ccc(F)cc3)ccc2c2c1CCCCC2,66.1,55.1,90.4,96.4%,65.5%,60,49.8%,55.9%,76.2,24.4%,78.7%,31.6%,83.5%,90.5,86.8,63.4%,78.6%,62.1,69.4%,
COc1ccc(/C=c2\sc3n(c2=O)C2C(NN=3)N(C)C(=O)N2C)cc1 (stereo unspecified),36.3,94.1,46.6,21%,9.54% (active),54.7,10.1%,33%,23,-8.52% (active),9.2% (active),-34.6% (active),25%,42.5,71.3,-7.19% (active),-16.6% (active),,15.4%,
O=S(=O)(NCCCNc1nccc(-c2c(-c3ccc(F)c(O)c3)nc3sccn23)n1)c1ccc(Cl)cc1,80,104,98.6,96.6%,86.3%,74.3,57.5%,76.9%,110,42.6%,87.4%,44.2%,2.69% (active),66.4,82.8,106%,103%,,18.1%,
O=C1CCCCC=C1C[N+](=O)[O-],91.5,86.3,105,107%,102%,90,-12.3% (active),121%,102,43%,106%,27.8%,73.2%,107,94.2,97.7%,101%,,91.3%,
c1ccn2nnnc2c1,94.8,111,102,87%,105%,103,101%,94.3%,94.3,90.6%,103%,97.5%,98.5%,,101,101%,95.5%,101,-54.6% (active),110
CCn1cc(C2NC(=O)c3cc(F)ccc3N2)c2cccc(Cl)c21 (stereo unspecified),30.8,49.5,45.5,28.5%,6.22% (active),72,-22.1% (active),3.82% (active),42.3,-11.5% (active),11.6%,5.32% (active),53.7%,19,41.2,10.4%,-26.6% (active),,1.23% (active),
